The whole screen tested about 16,000 compounds, of which about 5,100 (32%) were called active. Inconclusive results (about 25%) are left out. Calls follow the shape of the dose curve; as a rule, active = well fitted curve in the direction sought with a large enough effect; inconclusive = small, poorly fitted or top-dose-only effect, or effect the other way; inactive = no such curve, though single readings can be large or run the other way. Some of the results follow.
These compounds were tested against Cytochrome P450 3A4 (Homo sapiens) (UniProt P08684) (assay: Cytochrome panel assay with activity outcomes). Conditions: recombinant CYP, pro-luciferin dealkylation, luminescence, p450-cyp3a4; series mostly up to 57.1 µM; activity, negative = inhibition: at the top concentration.
% is scaled to controls: 0 for no effect and ±100 for the full control effect.

Cytochrome P450 3A4 (Homo sapiens), sequence (P08684 whole entry, looked up): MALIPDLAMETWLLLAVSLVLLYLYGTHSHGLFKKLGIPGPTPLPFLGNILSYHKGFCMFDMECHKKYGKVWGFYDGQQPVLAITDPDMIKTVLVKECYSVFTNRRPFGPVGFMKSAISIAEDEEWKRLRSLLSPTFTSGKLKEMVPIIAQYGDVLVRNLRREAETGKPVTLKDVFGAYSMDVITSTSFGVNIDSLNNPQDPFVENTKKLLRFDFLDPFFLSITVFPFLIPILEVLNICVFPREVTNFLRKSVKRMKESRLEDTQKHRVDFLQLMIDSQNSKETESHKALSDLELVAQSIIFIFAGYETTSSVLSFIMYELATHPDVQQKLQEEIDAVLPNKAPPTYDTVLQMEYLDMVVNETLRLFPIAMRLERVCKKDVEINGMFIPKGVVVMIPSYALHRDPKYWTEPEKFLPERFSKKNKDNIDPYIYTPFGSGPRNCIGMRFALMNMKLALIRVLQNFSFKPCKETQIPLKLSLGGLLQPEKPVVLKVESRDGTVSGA

activity, negative = inhibition, inactive:
O=C(Nc1ccc2ccccc2c1)[C@@H]1C[C@H]1[C@@H](NP(=O)(c1ccccc1)c1ccccc1)c1ccccc1 -44.6%, CCOc1ccc2nc3cc(N=Nc4ccc(N)nc4N)ccc3c(N)c2c1 -19% [at 11.4 µM], N#Cc1c2n(c3c(=S)nc[nH]c13)CCCCC2 9.26% [at 2.29 µM], N#CCCn1c(=O)c(-c2ccc(Cl)cc2)nc2cnc(Oc3cccc(Cl)c3)nc21 -0.801%, CCSc1nnc(-c2ccc(Cl)cc2)c2ccccc12 15.9% [at 2.29 µM], Cn1c(=O)c2[nH]c(C3CCCC3)nc2n(C)c1=O -5.26%, Cc1cccc(NC(=O)C2CCN(S(=O)(=O)c3cccc4nsnc34)CC2)n1 -13.5%, C/C(O)=C\c1nc2ccccc2oc1=O -17.8%, CC(=O)c1ccc(-n2c(CCC(=O)O)ccc2-c2cccs2)cc1 -24.9%, O=C(O)C(Cc1ccccc1)Cc1ccccc1 5.23% [at 11.4 µM], O=C(O)/C=C\[C@H](O)c1ccc(Cl)cc1 2.09%, Cn1cnnc1SCC(=O)OCN1C(=O)c2ccccc2C1=O -1.18%, Cc1cc(C)n(-c2nc(NC(C)C)nc(NC(C)C)n2)n1 0.214% [at 11.4 µM], N#CCCn1c(=O)c(-c2ccccc2)nc2cnc(Nc3ccccc3)nc21 -28.1%, C/C(CCN1CCc2nc(-c3ccccc3)c(-c3ccccc3)cc2C1)=N\O[C@@H](C)c1cn([C@@H]2COC[C@@H]2O)nn1 -37.3% [at 11.4 µM], Cc1c(C(=O)Nc2ccc(OCc3ccccc3)cc2)cccc1[N+](=O)[O-] 15.6%, O=C(NCc1ccccc1)c1cccc(COc2cccc(Cl)c2)c1 -29.3% [at 11.4 µM], Fc1ccc2c(c1)C1C=CCC1C(c1cc3c(cc1Br)OCO3)N2 (configuration not stated) -4.14% [at 2.29 µM], N[C@@H]1[C@@H]2[C@@H]3C[C@H]4N(CC[C@@]14C(=O)C(=O)O)CC3=CCO[C@@H]2CC(=O)O -11.7% [at 11.4 µM], Cc1ccccc1NC(=S)NN1CCN(C)CC1 10.1%, Cc1ccc(S(=O)(=O)CC(O)CN2CCCC2=O)cc1 (configuration not stated) -2.08%, CCCCN1C(=O)CCC(C(=O)O)C1c1ccccc1 (configuration not stated) 7.8%, Cc1noc(C)c1C(=O)N1CCC2(CCCN(C(=O)NC(C)C)C2)CC1 -6.25%

AC50, inactive:
CC(=O)c1cc(C#N)c(Oc2ccc(F)cc2)nc1C

AC50, active:
Cc1cc2c(cc1C)NC(c1nc3ccccc3[nH]1)C1=C(CC(C)(C)CC1=O)N2 (configuration not stated) 12.6 µM, COCCn1c(=O)cnc2cnc(Nc3cccc(OC)c3)nc21 15.8 µM, O=C(CSc1nnc(-c2cccc(S(=O)(=O)N3CCOCC3)c2)n1C1CCCCCC1)NCc1ccccc1 2.51 µM, CCOC(=O)NC(=O)CSc1nc2ccc(OCC)cc2[nH]1 28.2 µM, CCOc1ccccc1Nc1nc(-c2sc(NC(=O)c3ccccc3)nc2C)cs1 7.94 µM, O=C(CCN1C(=O)C2C3C=CC(C3)C2C1=O)Nc1ccc2ncccc2c1 (configuration not stated) 2.51 µM, COc1ccc(C(=O)N2CCC[C@@]3(CCN(C(=O)Nc4ccccc4)C3)C2)cc1 15.8 µM, COc1ccc(-n2c(=O)c(-c3cc(F)cc(F)c3)nc3cncnc32)cc1 12.6 µM, Cc1ccc(NC(=O)c2sccc2SCc2cccc(C(F)(F)F)c2)cc1 1 µM, COc1ccccc1NC(=O)C1=C(C)Nc2nnnn2C1c1cccc(Br)c1 (configuration not stated) 2.51 µM, CCOC(=O)N1CCC(NC(=O)CCC(=O)N2CC(C)Oc3ccc(C)cc32)CC1 (configuration not stated) 8.91 µM, CC1(C)C(=O)C(c2ccccc2)=C2CN3C(=O)N(CCc4ccccc4)C(=O)C3(Cc3ccc(C(F)(F)F)cc3)C=C21 (configuration not stated) 2 µM, CCOC(=O)c1cc2c(ccn2C)n1CC(=O)N1CCCC(C)C1 (configuration not stated) 14.1 µM, Cn1c(SCC(=O)Nc2ccccc2)nc(O)cc1=O 3.55 µM, Cc1cccc(-c2noc(-c3cc4ccccc4oc3=O)n2)c1 8.91 µM, Clc1ccc2c(c1)C1=C(C(c3ccncc3)O2)C(c2ccc(Br)cc2)n2ncnc2N1 (configuration not stated) 2.51 µM, CCCCC1(C)NC(=O)c2c(C)sc(C(=O)OCC)c2N1 (configuration not stated) 17.8 µM, COCCn1c(=O)c(-c2cccs2)nc2cnc(OC)nc21 10 µM

From PubChem BioAssay AID1851 (National Center for Advancing Translational Sciences (NCATS), 2009)
